Laboratory results as given in PubChem BioAssay (NCI).
“And” between values parts separate entries of the source, which are not always exact repeats. Identical values can stand only once. The panel holds about 79,000 compounds, 15% with a hit somewhere; the sample as a whole holds those more often. Some structures have more than one record in an assay (separate samples or runs), and their calls can disagree. The source made the active and inactive calls. Rule as the data show it: active = growth inhibition above about 70%; inactive = the rest. Where a SMILES comes first, the peptide text is derived from it.

Experiment: NCI Yeast Anticancer Drug Screen. Data for the cln2 rad14 strain (AID 165);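 also: 0% = growth equal to vehicle treated cultures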
Settings: S. cerevisiae cln2 rad14 strain, at 50.0 µM, stronger effect = higher value
Summary of the method: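 The screen exposed genetically defined yeast (cln2 rad14) to test compounds and scored growth inhibition relative to vehicle-treated controls.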

SMILES	growth inhibition
CC(=O)OC1CCC2(C)C(CCC3C4CCC(OC(C)=O)C4(C)CCC32)O1 (stereo not given)	15% (inactive)
Cc1[nH]c2ccccc2c1C1Cc2ccccc2N1 (stereo not given)	47.4% (inactive) and 67.6% (inactive)
COc1ccc(C2c3cc4c(cc3OC(NNC(N)=O)C2C)OCO4)cc1 (stereo not given)	76% (active)
Oc1ccc(C(O)(c2ccccc2)c2ccccc2)cc1	89.9% (active) and 65.8% (inactive)
COc1ccc(CC(=O)c2ccc(O)cc2O)cc1	52.2% (inactive)
COC(=O)C#CC(=O)OC	17.9% (inactive) and 9.6% (inactive)
O=C1OC2=C(c3ccccc3)CCCC2C1=O (stereo not given)	92.5% (active) and 0.1% (inactive)
CC(C)C(NC(=O)C(N)CCC(=O)O)C(=O)O (stereo not drawn) (H-Glu-Val-OH; configuration not given here)	45% (inactive)
CC1(C)CC(=O)C2=C(C1)OC1=C(CC(C)(C)CC1=O)C2c1ccccc1Cl (stereo not given)	5.45% (inactive)
O=C(CC(=O)CC(O)(c1ccccc1)c1ccccc1)CC(=O)c1ccccc1	98% (active)
O=Nc1ccc(C=C2C(=O)C=CC2=O)cc1	99% (active)
C[N+]1(Cc2ccc(Cl)c(Cl)c2)CCCC1C1CCCN(Cc2ccc(Cl)c(Cl)c2)C1 (stereo not given)	-15.3% (inactive) and 42.5% (inactive)
C[C@H]1CC[C@H]([C@@H](C)[C@H]2[C@@H](O)C[C@H]3[C@@H]4CC[C@H]5C[C@@H](O)CC[C@]5(C)[C@H]4CC[C@]23C)NC1	91% (active) and 88.3% (active)
CCOP(=O)(OCC)C(C)(CC)NC(=O)C(C(F)(F)F)C(F)(F)F (stereo not given)	5.65% (inactive) and -1.65% (inactive)
[N-]=[N+]=NC(=O)Nc1cccc(C(F)(F)F)c1	97.8% (active)
NC(C/[N+]([O-])=N/O)C(=O)O (stereo not given)	5.75% (inactive) and 1.45% (inactive) and 18.8% (inactive)
NC(=O)N/N=C/c1ccc([N+](=O)[O-])o1	10.1% (inactive) and 26.1% (inactive)

Experiment: NCI Yeast Anticancer Drug Screen. Data for the bub3 strain (AID 167)
Settings: S. cerevisiae bub3 mutant strain, at 5.0 µM (retest, dose inferred, filed as 0.5), stronger effect = higher value
Summary of the method: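 Part of a panel of yeast mutants defective in DNA damage repair or cell cycle regulation. Each strain is grown with compound, and inhibition is calculated relative to solvent-treated cultures.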

SMILES	growth inhibition
Cc1cccc(Cc2ccccc2Cl)c1O	-1% (inactive)
OC1CN(Cc2ccccc2)C[C@@H]1O (stereo not given in full)	11% (inactive)
BrC(c1cccc2ccccc12)c1cccc2ccccc12	-6% (inactive)
COc1nc(NC2OC(CO)C(O)C(O)C2O)c(Cl)c(=O)n1C (stereo not given)	-1% (inactive)
O=S(=O)(CC(Cl)c1ccccc1)c1nc2ccccc2s1 (stereo not given)	-30% (inactive)
CCCCCCCCCCCCOS(=O)(=O)O	-17% (inactive)
O=C(NNc1ccnc2cc(Cl)ccc12)/C(=C/c1ccc2c(c1)OCO2)NC(=O)c1ccccc1	-9% (inactive)
O=C(CCN1CCN2c3ccccc3CCC2C1)c1ccc(F)cc1 (stereo not given)	60% (inactive) and 78% (active)
CC1C[C@]2(C)C(=O)Nc3ccccc3[C@@H]2Nc2ccccc21 (stereo not given in full)	20% (inactive)
Nc1nc(=S)c2ncn(C3OC(CO)C(O)C3O)c2[nH]1 (stereo not given)	99% (active)
O=C(O)c1c2ccccc2nc2[nH]c(=O)[nH]c(=O)c12	-1% (inactive)
N#Cc1c(/N=C/c2ccccc2Cl)sc2c1CCC2	0% (inactive)
CCC1=C(C)/C(=C/c2[nH]c(C)c(CC)c2C)N=C1C	26% (inactive) and 5% (inactive)
O=C(O)c1ccccc1C(=O)O	2% (inactive)
Cc1cc(C)nc(NS(=O)(=O)c2ccc(Nc3c4ccccc4nc4c(C(=O)NCCCN(CCO)CCO)cccc34)cc2)n1	-14% (inactive)
CCCCCCCCCCCCCCCCCCOCC(COP(=O)([O-])OCC[N+](C)(C)C)OC (stereo not given)	-16% (inactive)
S=c1nc[nH]c2[nH]ccc12	-1% (inactive)
C=C[C@]1(C)C=C2C(O)CC3C(C)(C)CCC[C@]3(CO)C2CC1 (stereo not given in full)	4% (inactive)
c1ccc(-c2cnc(-c3ccc(-c4ncc(-c5ccccc5)o4)cc3)o2)cc1	0% (inactive)

SMILES	growth inhibition
Nc1ccc2c(ccc3ccc4ccccc4c32)c1	-6% (inactive)
O/N=C(\CC(O)(C(F)(F)F)C(F)(F)F)c1cccc(Cl)c1	14% (inactive)
CC(=O)OC1CCC2(C)C(CCC3C4CCC(OC(C)=O)C4(C)CCC32)O1 (stereo not given)	-2% (inactive)
Cc1[nH]c2ccccc2c1C1Cc2ccccc2N1 (stereo not given)	9% (inactive) and 15% (inactive)
COc1ccc(C2c3cc4c(cc3OC(NNC(N)=O)C2C)OCO4)cc1 (stereo not given)	-34% (inactive)
Oc1ccc(C(O)(c2ccccc2)c2ccccc2)cc1	21% (inactive) and 36% (inactive)
COc1ccc(CC(=O)c2ccc(O)cc2O)cc1	-6% (inactive)
COC(=O)C#CC(=O)OC	-18% (inactive)
O=C1OC2=C(c3ccccc3)CCCC2C1=O (stereo not given)	0% (inactive)
CC(C)C(NC(=O)C(N)CCC(=O)O)C(=O)O (stereo not drawn) (H-Glu-Val-OH; configuration not given here)	-1% (inactive)
CC1(C)CC(=O)C2=C(C1)OC1=C(CC(C)(C)CC1=O)C2c1ccccc1Cl (stereo not given)	-11% (inactive)
O=C(CC(=O)CC(O)(c1ccccc1)c1ccccc1)CC(=O)c1ccccc1	-8% (inactive)
O=Nc1ccc(C=C2C(=O)C=CC2=O)cc1	84% (active)
C[N+]1(Cc2ccc(Cl)c(Cl)c2)CCCC1C1CCCN(Cc2ccc(Cl)c(Cl)c2)C1 (stereo not given)	-1% (inactive)
C[C@H]1CC[C@H]([C@@H](C)[C@H]2[C@@H](O)C[C@H]3[C@@H]4CC[C@H]5C[C@@H](O)CC[C@]5(C)[C@H]4CC[C@]23C)NC1	24% (inactive) and 0% (inactive)
CCOP(=O)(OCC)C(C)(CC)NC(=O)C(C(F)(F)F)C(F)(F)F (stereo not given)	20% (inactive)
[N-]=[N+]=NC(=O)Nc1cccc(C(F)(F)F)c1	14% (inactive)
NC(C/[N+]([O-])=N/O)C(=O)O (stereo not given)	46% (inactive)
NC(=O)N/N=C/c1ccc([N+](=O)[O-])o1	-3% (inactive)
